This is part of a sample that, as a whole, favours compounds with a hit. Of some 79,000 tested, about 15% had one in any assay. Calls of active or inactive are those of the source. No stated cut-off is given here; in the data, active means growth inhibition above about 70%; inactive means the rest.
Key:
[1] = NCI Yeast Anticancer Drug Screen. Data for the rad50 strain (AID 155);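 further: 0% = growth of vehicle-only cultures of the same strain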; conditions: S. cerevisiae rad50 strain growth inhibition; at 50.0 µM; hits give high values
Method in brief: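 Compounds were tested on a yeast strain with an engineered DNA damage repair alteration; the reported value is growth inhibition normalised to vehicle treatment.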

[2] = NCI Yeast Anticancer Drug Screen. Data for the mec2-1 strain (AID 157); conditions: S. cerevisiae mec2-1 strain, at 50.0 µM, hits give high values
Method in brief: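 Test agents were screened against the mec2-1 yeast strain, with defined DNA repair or cell cycle alteration. Growth was scored as inhibition against vehicle-only controls.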

[3] = NCI Yeast Anticancer Drug Screen. Data for the sgs1 mgt1 strain (AID 161);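 further: 0% = growth of cultures given vehicle only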; conditions: S. cerevisiae sgs1 mgt1 strain, at 50.0 µM, hits give high values
Method in brief: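 Inhibition of yeast growth, normalised to vehicle-treated controls, is reported for a strain bearing genetic alterations in DNA damage repair.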

[4] = NCI Yeast Anticancer Drug Screen. Data for the cln2 rad14 strain (AID 165);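 further: 0% = growth equal to vehicle treated cultures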; conditions: S. cerevisiae cln2 rad14 strain, at 50.0 µM, hits give high values
Method in brief: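 Growth of compound-exposed yeast (cln2 rad14 genotype) measured and expressed as inhibition relative to vehicle.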

[5] = NCI Yeast Anticancer Drug Screen. Data for the bub3 strain (AID 167); conditions: S. cerevisiae bub3 mutant strain, at 50.0 µM, hits give high values
Method in brief: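 Growth of a checkpoint-deficient yeast mutant is measured after compound exposure. Values represent inhibition relative to vehicle.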

[6] = NCI Yeast Anticancer Drug Screen. Data for the mlh1 rad18 strain (AID 175); conditions: S. cerevisiae mlh1 rad18 strain growth inhibition; at 50.0 µM; hits give high values
Method in brief: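 In this whole-cell yeast screen, a strain with altered DNA damage repair is challenged with compound, and its growth is measured against matched vehicle-treated controls.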

Measured: growth inhibition

Clc1ccc(C2=NON(c3ncccn3)C3N=CC=CN23)cc1 (stereo not drawn)
inactive: [1] 9.7% | [2] -20.8% | [3] 0.55% | [4] -6.75% | [5] 0.05% | [6] 19%

CCC(CC)NNC(CC)CC
inactive: [1] -1.8% | [2] -0.6% | [3] -8.05% | [4] 5.35% | [5] -16.3% | [6] -8.25%

CCc1cc2c(cc1COC(C)=O)C(C)(C)CCC2(C)C
inactive: [1] -10.8% | [2] -19.4% | [3] 5.5% | [4] -13.8% | [5] 4.3% | [6] -31.9%

Cc1cccn2nnnc12
inactive: [1] -7.75% | [2] -12.2% | [3] -9.1% | [4] 9% | [5] 1.65% | [6] -10.8%

Cn1c(COC(=O)NC2CCCCC2)c(COC(=O)NC2CCCCC2)c2ccc3cc(C=O)ccc3c21
inactive: [1] 5.95% | [2] 7.85% | [3] -14.5% | [4] -3.95% | [5] -10.4% | [6] -27.3%

CC(=O)Nc1ccc(S(=O)(=O)/C(=C/c2ccc(-c3ccc(Br)cc3)o2)c2ccc([N+](=O)[O-])o2)cc1
inactive: [1] 30% | [2] -7.45% | [3] -12.2% | [4] 13.7% | [5] 1.1% | [6] -8.05%

CCOC(=O)c1cnc(SC)nc1Nc1ccc(Cl)cc1
inactive: [1] -13.8% | [2] -9.4% | [3] -6.55% | [4] -8.65% | [5] 0.55% | [6] -31.2%

COc1nc(N=P(c2ccccc2)(c2ccccc2)c2ccccc2)cc(=O)[nH]1
inactive: [1] 4.3% | [2] 1.6% | [3] 26.9% | [4] 27.7% | [5] 21.9% | [6] 4.65%

Nc1ccc2c(c1)C1C(C3C2C2(Cl)C(Cl)=C(Cl)C3(Cl)C2(Cl)Cl)C2(Cl)C(Cl)=C(Cl)C1(Cl)C2(Cl)Cl (stereo not drawn)
inactive: [1] 33.6% | [2] 24.9% | [3] 21.9% | [4] 24.1% | [5] 50.1% | [6] 39.5%

CC1CCC(C(C)C)C2(C1)OC(CCl)CS2 (stereo not drawn)
inactive: [1] -0.35% | [2] 14.7% | [3] 7.8% | [4] -18.1% | [5] 26.9% | [6] 1.95%

CCCCCCCCN(c1ccc(C(=O)NC(CCC(=O)OCC)C(=O)OCC)cc1)S(=O)(=O)c1ccc(C)cc1 (stereo not drawn)
inactive: [1] -14.6% | [2] -4.5% | [3] -18.9% | [4] -24.6% | [5] -3.6% | [6] -12.2%

O=C(Nc1ccccc1C(=O)N/N=C/c1ccccc1O)c1ccccc1Cl
active: [1] 73.3% | [2] 91% | [3] 91.4% | [4] 84.8% | [6] 90.8%
inactive: [5] 68.3%

CC(C)(C)OC(=O)NCCCCC(NC(=O)OC(C)(C)C)C(=O)O (stereo not drawn)
inactive: [1] 3.65% | [2] 8.55% | [3] 9.7% | [4] 2.8% | [5] 5.95% | [6] -8.65%

CCCOC1(C)Oc2cc3c(cc2C(c2cc(OC)c(OC)c(OC)c2)C1C)OCO3 (stereo not drawn)
inactive: [1] 10.3% | [2] 2.7% | [3] -4.4% | [4] 45.4% | [5] 18.6% | [6] 14.7%

CC1(C)CC(C(N)=O)C(C)(C)N1O (stereo not drawn)
inactive: [1] 13% | [2] 7.55% | [3] 23.6% | [4] 17.9% | [5] 23.8% | [6] 7.1%

CC(C)c1nnc(NC(=O)CSC(=S)N2CCOCC2)s1
inactive: [1] -23.9% | [2] -18.1% | [3] -5.95% | [4] -51.9% | [5] -16.6% | [6] -2.25%

CCCCCCC1N(C(C#N)c2ccccc2)CCCN1C(C#N)c1ccccc1 (stereo not drawn)
inactive: [1] 19.8% | [2] 14.2% | [3] 16.6% | [4] 7.6% | [5] 2.4% | [6] 36.4%

COC(=O)C1C2C=CC(C1C(=O)O)C1C(Br)=C(Br)C21 (stereo not drawn)
inactive: [1] 20.4% | [2] 10.9% | [3] -8.05% | [4] -10.1% | [5] 1.9% | [6] -8.45%

C/C=C/C[P+](Cc1ccccc1)(c1ccccc1)c1ccccc1
inactive: [1] 59.6% | [2] 14.9% | [3] 26.2% | [4] -32.1% | [5] 24.6% | [6] 14.3%

CC(C)(C)c1cc(C(=O)Nc2cc(Br)c(Br)cc2S(N)(=O)=O)cc(C(C)(C)C)c1O
inactive: [1] 37% | [2] 7.8% | [3] 31.6% | [4] 25% | [5] 39.8% | [6] 37.9%

O=C(Nc1ccccc1)Nc1cc(C(F)(F)F)ccc1Cl
inactive: [1] 36% | [2] 18.6% | [3] 4.15% | [4] -10.2% | [5] 2.95% | [6] -17.1%

O=S(=O)([O-])c1ccc(N=Cc2ccccc2[O-])cc1.O=S(=O)([O-])c1ccc(N=Cc2ccccc2[O-])cc1.[Co+2]
inactive: [1] 16.6% | [2] 2.25% | [3] -15.2% | [4] 23.4% | [5] 9.25% | [6] -9.65%

CC(=O)C1CCN(Cc2ccccc2)C1 (stereo not drawn)
inactive: [1] 3.75% | [2] 6.9% | [3] 7.15% | [4] -1.05% | [5] -12.7% | [6] -21.6%

C(/Cc1ccc2c(c1)OCO2)=N\NC1=NCCN1
inactive: [1] -8.5% | [2] -0.55% | [3] 1.55% | [4] -19.4% | [5] 5.2% | [6] 18.1%

COc1ccc2c(c1)CCCN2C(=N)c1ccc([N+](=O)[O-])cc1
inactive: [1] -24.5% | [2] -4.1% | [3] -9.95% | [4] -52.9% | [5] 22.6% | [6] -11.5%

C[N+](C)(C)CCC(=O)CC[N+](C)(C)C
inactive: [1] 16.2% | [2] -2.2% | [3] 0.5% | [4] -24.4% | [5] 32.6% | [6] 40.9%

CCOC(C)Oc1ccccc1 (stereo not drawn)
inactive: [1] 35.5% | [2] -8.6% | [3] 20.4% | [4] 15.4% | [5] -28.1% | [6] 16.4%

O=C(Cc1nccc2c1[nH]c1ccccc12)OC1C#CCSCC#C/C=C\1 (stereo not drawn)
inactive: [1] -0.55% | [2] 17.8% | [3] 9.5% | [4] -14.7% | [5] 12.3% | [6] -1.15%

COc1cc(/C=C/c2cc(/C=C/c3ccc(O)c(OC)c3)c([N+](=O)[O-])cc2[N+](=O)[O-])ccc1O
inactive: [1] 66.3% | [2] 23.8% | [3] 42.4% | [4] -4.45% | [5] 7.15% | [6] 47.7%

COc1ccc(C2C(Cl)C(=O)N2NC(=O)c2ccccc2O)cc1 (stereo not drawn)
inactive: [1] -27.2% | [2] -17.4% | [3] -38.1% | [4] -1.45% | [5] -4.6% | [6] -34.8%

O=C(O)C1C2CCC(O2)C1C(=O)Nc1cccc2cccnc12 (stereo not drawn)
inactive: [1] 15.3% | [2] 12.4% | [3] -10.2% | [4] -1.15% | [5] 22.5% | [6] 17.8%

CN(C)CCNC(=O)c1cccc2c(Nc3ccc(S(=O)(=O)N=C(N)N)cc3)c3ccccc3nc12
inactive: [1] -24.4% | [2] -0.3% | [3] -37% | [4] 8.35% | [5] -34.9% | [6] 53.9%

CC(Sc1ccccn1)C(=O)c1ccccc1 (stereo not drawn)
inactive: [1] -1.55% | [2] -6.75% | [3] -4.05% | [4] -52.5% | [5] -9.05% | [6] 1.2%

CC(=O)C(N=Nc1nc2ccccc2[nH]1)C(C)=O
inactive: [1] 27.1% | [2] 14.1% | [3] -1.8% | [4] 15.2% | [5] 47.9% | [6] 32.5%

CCCCCCC(C)CC(=O)O (stereo not drawn)
inactive: [1] -4.7% | [2] -3.85% | [3] 0% | [4] -59% | [5] -7.2% | [6] -21%

O=C1c2cc(O)c(O)cc2C(=O)c2cc3c(cc21)OCO3
inactive: [1] -38.2% | [2] -5.55% | [3] 1.4% | [4] -11.6% | [5] -8.3% | [6] -15.9%

Cn1cc2c(=O)n(OS(=O)(=O)c3ccccc3)c(=O)[nH]c2n1
inactive: [1] 12.8% | [2] -11.8% | [3] -4.55% | [4] -4.4% | [5] -5.2% | [6] 8.8%

CCOC1CCCCO1 (stereo not drawn)
inactive: [1] -24.5% | [2] -4.1% | [3] -13.4% | [4] 9.4% | [5] -13.8% | [6] -8.1%

From PubChem BioAssay (NCI)
